Data taken from PubChem BioAssay (EPA / NIEHS).
Records with an inconclusive call do not appear. Activity calls are given as the source filed them. The calls were made as follows, unless noted: active = hit-call score of the fitted dose curve at least 0.9, where 1 is the maximum; inactive = score below 0.9.

Tests used:
[1] = target: human Peroxisome Proliferator-activated Receptor delta (PPARd), PPARD (gene 5467) (UniProt Q03181); test: ATG_PPARd_TRANS: Attagene TRANS-FACTORIAL HepG2 Assay for human Peroxisome Proliferator-activated Receptor delta (PPARd) (AID 2283002; active = hit-call score of the fitted dose curve at least 0.9, where 1 is the maximum)
Outline: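 Read-out is induced reporter mRNA, quantified by RT-PCR with fluorescent labelling and capillary electrophoresis after 24 h dosing. Cells are HepG2 transiently carrying multiple GAL4-UAS reporter units driven by exogenous NR-GAL4 chimeras; DMSO serves as baseline.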

[2] = read-out: Intercellular Adhesion Molecule 1 (ICAM1), ICAM1 (gene 3383); test: BSK_3C_ICAM1: BioMAP Diversity Plus: 3C Assay for Intercellular Adhesion Molecule 1 (ICAM1) Biomarker Activity (AID 2283003); conditions: primary human endothelial cells (HUVEC); actives raise or lower the signal
Outline: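 Primary human umbilical vein endothelial cells in the BioMAP 3C system were exposed to chemicals for 24 h, then ICAM-1 was quantified by ELISA. Activity was fitted bidirectionally against the DMSO negative control baseline.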

[3] = target: human Retinoic Acid Receptor beta (RARb), RARB (gene 5915) (UniProt P10826); test: ATG_RARb_TRANS: Attagene TRANS-FACTORIAL HepG2 Assay for human Retinoic Acid Receptor beta (AID 2283004; active = hit-call score of the fitted dose curve at least 0.9, where 1 is the maximum)
Outline: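 HepG2, transient MRTU transfection, NR–Gal4 chimera, 24 h treatment; RT-PCR plus CE fluorescence detection of reporter mRNA; gain of signal vs DMSO.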

[4] = BSK_3C_Proliferation: Cell Proliferation Assessment in the BioMAP Diversity Plus: 3C Assay (AID 2283006); conditions: primary human endothelial cells (HUVEC);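 as to AC50: potency may reflect either rise or fall in cell number versus DMSO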
Outline: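 Human umbilical vein endothelial cells were grown sub-confluent and exposed to chemical for 48 h, then fixed with 10% TCA and stained with 0.1% sulforhodamine B; absorbance at 560 nm gave relative cell number, fitted bidirectionally against DMSO baseline.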

[5] = target: Peroxisome proliferator-activated receptor gamma (Homo sapiens) (UniProt P37231); test: ATG_PPARg_TRANS: Attagene TRANS-FACTORIAL HepG2 Assay for human Peroxisome Proliferator-activated Receptor-gamma (PPARg) (AID 2283007; active = hit-call score of the fitted dose curve at least 0.9, where 1 is the maximum)
Outline: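 Read-out: reporter mRNA induction, detected by fluorescence after RT-PCR and capillary electrophoresis. Transiently transfected human HepG2 liver cells carrying a chimeric NR-Gal4 construct were dosed for 24 h; activity was fitted upward relative to DMSO.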

[6] = target: Nuclear receptor subfamily 1 group I member 2 (Homo sapiens) (UniProt O75469); test: ATG_PXR_TRANS: Attagene TRANS-FACTORIAL HepG2 Assay for human Pregnane X Receptor (PXR) (AID 2283008; active = hit-call score of the fitted dose curve at least 0.9, where 1 is the maximum)
Outline: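 Measures mRNA induction of a GAL4-UAS-driven reporter in human HepG2 cells transiently expressing PXR fused to Gal4, following 24 h treatment. DMSO served as negative control and baseline.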

[7] = target: human RAR-related Orphan Receptor gamma (RORg), RORC (gene 6097) (UniProt P51449); test: ATG_RORg_TRANS: Attagene TRANS-FACTORIAL HepG2 Assay for human RAR-related Orphan Receptor gamma (RORg) (AID 2283011; active = hit-call score of the fitted dose curve at least 0.9, where 1 is the maximum)
Outline: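 Activity is scored as increase in GAL4-UAS reporter mRNA over DMSO, detected by fluorescent RT-PCR and capillary electrophoresis in HepG2 cells transiently expressing a RORg-Gal4 chimera, 24 h after dosing.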

[8] = target: human Retinoid X Receptor beta (RXRb), RXRB (gene 6257) (UniProt P28702); test: ATG_RXRb_TRANS: Attagene TRANS-FACTORIAL HepG2 Assay for human Retinoid X Receptor beta (RXRb) (AID 2283013; active = hit-call score of the fitted dose curve at least 0.9, where 1 is the maximum)
Outline: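 HepG2 cells transiently transfected with multiplexed reporter units driven by GAL4-UAS and exogenous chimeric NR-Gal4 proteins; treated 24 h. Reporter mRNA measured by RT-PCR, 6-FAM labelling and capillary electrophoresis; gain-of-signal fitted versus DMSO baseline.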

[9] = read-out: E-selectin (Homo sapiens) (UniProt P16581); test: BSK_3C_Eselectin: BioMAP Diversity Plus: 3C Assay for Eselectin Biomarker Activity (AID 2283015); conditions: primary human endothelial cells (HUVEC); actives raise or lower the signal
Outline: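 Human vascular endothelium from umbilical vein is exposed to test chemicals for 24 h. E-selectin levels are read by ELISA and compared with DMSO controls.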

[10] = read-out: Interleukin-1 alpha (IL1a), IL1A (gene 3552); test: BSK_BE3C_IL1a: BioMAP Diversity Plus: BE3C Assay for Interleukin-1 alpha (IL1a) Biomarker Activity (AID 2283016); conditions: primary human bronchial epithelial cells; actives raise or lower the signal
Outline: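 Human primary bronchial epithelial cells (BE3C system) were dosed with compound and IL-1a measured by ELISA 24 h later. Activity was fitted bidirectionally against DMSO baseline; cytotoxicity was tracked in parallel cultures by SRB total-protein staining.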

[11] = read-out: Monocyte Chemoattractant Protein-1 (MCP1), CCL2 (gene 6347); test: BSK_3C_MCP1: BioMAP Diversity Plus: 3C Assay for Monocyte Chemoattractant Protein-1 (MCP1) Biomarker Activity (AID 2283017); conditions: primary human endothelial cells (HUVEC); actives raise or lower the signal
Outline: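 Endothelial cells from human umbilical vein are dosed with chemical, cultured 24 h, then assayed for MCP-1 by ELISA; both increases and decreases are modelled against DMSO controls.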

[12] = read-out: Human Leukocyte Antigen - DR isotype (HLADR), HLA-DRA (gene 3122); test: BSK_3C_HLADR: BioMAP Diversity Plus: 3C Assay for Human Leukocyte Antigen - DR isotype (HLADR) Biomarker Activity (AID 2283019); conditions: primary human endothelial cells (HUVEC); actives raise or lower the signal
Outline: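 Endothelial cells from human umbilical vein are treated with test chemical; after 24 h, HLA-DR levels are measured by ELISA. Data are fitted in both directions using DMSO as the baseline.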

[13] = read-out: Interleukin-8 (IL8), CXCL8 (gene 3576); test: BSK_3C_IL8: BioMAP Diversity Plus: 3C Assay for Interleukin-8 (IL8) Biomarker Activity (AID 2283020); conditions: primary human endothelial cells (HUVEC); actives raise or lower the signal
Outline: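 Primary human umbilical vein endothelial cells (3C system) were exposed to test chemical for 24 h, then IL-8 was quantified by ELISA. Responses were fitted bidirectionally against DMSO vehicle as baseline.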

[14] = read-out: Monokine induced gamma interferon (MIG), CXCL9 (gene 4283); test: BSK_3C_MIG: BioMAP Diversity Plus: 3C Assay for Monokine induced gamma interferon (MIG) Biomarker Activity (AID 2283021); conditions: primary human endothelial cells (HUVEC); actives raise or lower the signal
Outline: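 Primary human umbilical vein endothelial cells in the 3C system were exposed to chemical for 24 h, after which MIG was quantified by ELISA. Activity was fitted bidirectionally against DMSO as negative control and baseline.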

[15] = target: human Vitamin D Receptor (VDR), VDR (gene 7421) (UniProt P11473); test: ATG_VDR_TRANS: Attagene TRANS-FACTORIAL HepG2 Assay for human Vitamin D Receptor (VDR) (AID 2283022; active = hit-call score of the fitted dose curve at least 0.9, where 1 is the maximum)
Outline: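 Fluorescence of labelled reporter cDNA fragments, resolved by capillary electrophoresis, gives mRNA induction after 24 h treatment of HepG2 cells carrying transfected Gal4-fusion reporter units. Activity is fitted in the positive direction with DMSO as baseline.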

[16] = BSK_3C_SRB: Viability Assessment in the BioMAP Diversity Plus: 3C Assay (AID 2283023); conditions: primary human endothelial cells (HUVEC);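 also: fitted both ways against DMSO so a hit may be signal rise or drop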
Outline: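 Cells were dosed with chemical, cultured 24 h, fixed with 10% TCA, stained with 0.1% SRB and read at 560 nm. Human umbilical vein endothelium was used; DMSO served as negative control and baseline.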

[17] = target: human Thyroid Receptor alpha (THRa1), THRA (gene 7067) (UniProt P10827); test: ATG_THRa1_TRANS: Attagene TRANS-FACTORIAL HepG2 Assay for human Thyroid Receptor alpha (THRa1) (AID 2283014; active = hit-call score of the fitted dose curve at least 0.9, where 1 is the maximum)
Outline: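 First, HepG2 cells receive multiple GAL4-UAS reporter units and the chimeric receptor. They are then dosed for 24 h, after which RNA is reverse-transcribed, amplified, labelled, HpaI-cut and sized by capillary electrophoresis; gain relative to DMSO is scored.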

[18] = target: human RAR-related Orphan Receptor beta (RORb), RORB (gene 6096) (UniProt Q92753); test: ATG_RORb_TRANS: Attagene TRANS-FACTORIAL HepG2 Assay for human RAR-related Orphan Receptor beta (RORb) (AID 2283010; active = hit-call score of the fitted dose curve at least 0.9, where 1 is the maximum)
Outline: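 HepG2 cells were transiently transfected with multiplexed GAL4-UAS reporter units expressing chimeric nuclear receptor–GAL4 proteins, then dosed for 24 h. Reporter mRNA was quantified by RT-PCR with fluorescent labelling and capillary electrophoresis; gain of signal was fitted relative to DMSO.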

[19] = read-out: Monocyte Chemoattractant Protein-1 (MCP1), CCL2 (gene 6347); test: BSK_4H_MCP1: BioMAP Diversity Plus: 4H Assay for Monocyte Chemoattractant Protein-1 (MCP1) Biomarker Activity (AID 2283018); conditions: primary human endothelial cells (HUVEC); actives raise or lower the signal
Outline: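 Human umbilical vein endothelial cells (4H system) dosed with chemical; MCP-1 measured by ELISA 24 h after dosing. Bidirectional curve fitting against DMSO negative control as baseline; parallel SRB total-protein staining tracks overt cytotoxicity.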

[20] = target: Retinoic acid receptor RXR-alpha (Homo sapiens) (UniProt P19793); test: ATG_RXRa_TRANS: Attagene TRANS-FACTORIAL HepG2 Assay for human Retinoid X Receptor alpha (RXRa) (AID 2283012; active = hit-call score of the fitted dose curve at least 0.9, where 1 is the maximum)
Outline: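 HepG2 cells transiently transfected with multiplexed GAL4-UAS reporter units and chimeric NR-GAL4 fusions, dosed 24 h. Reporter mRNA measured by RT-PCR, FAM labelling, HpaI digestion and capillary electrophoresis; gain-of-signal fitted relative to DMSO baseline.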

Measured: AC50

Sequence of Peroxisome proliferator-activated receptor gamma (Homo sapiens) (P37231 whole entry, looked up, the tested form may be a part): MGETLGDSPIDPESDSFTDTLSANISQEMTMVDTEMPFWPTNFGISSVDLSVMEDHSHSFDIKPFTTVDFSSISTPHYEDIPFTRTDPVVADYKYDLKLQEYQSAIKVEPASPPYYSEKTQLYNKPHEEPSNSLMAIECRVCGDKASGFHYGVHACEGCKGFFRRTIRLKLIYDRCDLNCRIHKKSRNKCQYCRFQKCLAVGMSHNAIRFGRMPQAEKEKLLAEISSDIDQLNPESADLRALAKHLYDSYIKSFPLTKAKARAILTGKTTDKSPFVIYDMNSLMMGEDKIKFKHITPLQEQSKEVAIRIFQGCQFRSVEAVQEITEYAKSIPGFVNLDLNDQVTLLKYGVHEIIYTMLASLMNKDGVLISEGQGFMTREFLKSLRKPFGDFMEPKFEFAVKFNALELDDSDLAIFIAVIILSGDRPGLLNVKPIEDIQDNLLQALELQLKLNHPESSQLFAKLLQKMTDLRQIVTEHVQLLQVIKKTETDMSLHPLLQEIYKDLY
Sequence of human Retinoic Acid Receptor beta (RARb), RARB (gene 5915) (P10826 whole entry, looked up, the tested form may be a part): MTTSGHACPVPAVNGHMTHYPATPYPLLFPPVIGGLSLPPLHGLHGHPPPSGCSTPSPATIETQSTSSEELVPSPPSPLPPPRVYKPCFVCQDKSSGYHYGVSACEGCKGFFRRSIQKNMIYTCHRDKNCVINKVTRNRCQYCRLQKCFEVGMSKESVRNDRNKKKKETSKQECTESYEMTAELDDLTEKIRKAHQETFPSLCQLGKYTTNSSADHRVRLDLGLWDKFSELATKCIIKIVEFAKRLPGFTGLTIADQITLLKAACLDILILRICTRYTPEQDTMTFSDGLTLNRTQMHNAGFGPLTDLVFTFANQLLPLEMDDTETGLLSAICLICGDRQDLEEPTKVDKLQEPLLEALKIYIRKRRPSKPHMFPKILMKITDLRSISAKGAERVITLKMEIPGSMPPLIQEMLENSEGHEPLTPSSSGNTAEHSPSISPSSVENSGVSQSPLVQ
Sequence of Nuclear receptor subfamily 1 group I member 2 (Homo sapiens) (O75469 whole entry, looked up, the tested form may be a part): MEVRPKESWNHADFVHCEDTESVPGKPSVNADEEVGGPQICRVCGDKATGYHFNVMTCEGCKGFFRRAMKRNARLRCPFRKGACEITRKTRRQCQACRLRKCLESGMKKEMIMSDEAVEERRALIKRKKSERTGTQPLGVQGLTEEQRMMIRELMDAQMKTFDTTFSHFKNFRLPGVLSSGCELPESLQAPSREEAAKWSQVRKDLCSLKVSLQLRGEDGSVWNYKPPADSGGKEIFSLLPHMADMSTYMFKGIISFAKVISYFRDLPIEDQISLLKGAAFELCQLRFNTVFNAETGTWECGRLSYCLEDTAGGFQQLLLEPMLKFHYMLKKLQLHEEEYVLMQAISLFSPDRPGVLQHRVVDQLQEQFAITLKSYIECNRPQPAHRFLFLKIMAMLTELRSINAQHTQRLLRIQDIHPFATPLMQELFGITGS
Sequence of human Vitamin D Receptor (VDR), VDR (gene 7421) (P11473 whole entry, looked up, the tested form may be a part): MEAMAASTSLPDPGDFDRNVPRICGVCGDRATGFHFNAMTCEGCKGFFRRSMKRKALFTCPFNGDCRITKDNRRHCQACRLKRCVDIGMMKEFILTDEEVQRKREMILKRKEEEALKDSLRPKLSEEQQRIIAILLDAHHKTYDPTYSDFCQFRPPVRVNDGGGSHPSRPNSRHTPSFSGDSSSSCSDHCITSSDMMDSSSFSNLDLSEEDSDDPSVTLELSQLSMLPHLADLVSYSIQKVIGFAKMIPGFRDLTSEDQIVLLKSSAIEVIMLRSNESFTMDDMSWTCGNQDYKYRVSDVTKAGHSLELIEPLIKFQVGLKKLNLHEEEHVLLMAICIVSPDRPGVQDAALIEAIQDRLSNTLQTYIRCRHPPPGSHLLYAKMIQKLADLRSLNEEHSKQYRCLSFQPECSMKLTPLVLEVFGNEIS
Sequence of human Peroxisome Proliferator-activated Receptor delta (PPARd), PPARD (gene 5467) (Q03181 whole entry, looked up, the tested form may be a part): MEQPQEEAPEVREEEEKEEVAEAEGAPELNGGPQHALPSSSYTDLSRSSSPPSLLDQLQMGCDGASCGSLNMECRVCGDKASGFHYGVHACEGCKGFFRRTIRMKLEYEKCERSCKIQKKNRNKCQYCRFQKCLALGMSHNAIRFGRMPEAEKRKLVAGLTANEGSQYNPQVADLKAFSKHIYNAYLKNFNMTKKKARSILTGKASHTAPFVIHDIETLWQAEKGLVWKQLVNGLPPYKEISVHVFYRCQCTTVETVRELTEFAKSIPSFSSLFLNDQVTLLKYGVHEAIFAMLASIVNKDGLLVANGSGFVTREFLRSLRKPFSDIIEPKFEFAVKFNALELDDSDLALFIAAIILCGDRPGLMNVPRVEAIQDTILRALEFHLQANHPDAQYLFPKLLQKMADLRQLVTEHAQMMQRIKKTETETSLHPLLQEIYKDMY
Sequence of human RAR-related Orphan Receptor gamma (RORg), RORC (gene 6097) (P51449 whole entry, looked up, the tested form may be a part): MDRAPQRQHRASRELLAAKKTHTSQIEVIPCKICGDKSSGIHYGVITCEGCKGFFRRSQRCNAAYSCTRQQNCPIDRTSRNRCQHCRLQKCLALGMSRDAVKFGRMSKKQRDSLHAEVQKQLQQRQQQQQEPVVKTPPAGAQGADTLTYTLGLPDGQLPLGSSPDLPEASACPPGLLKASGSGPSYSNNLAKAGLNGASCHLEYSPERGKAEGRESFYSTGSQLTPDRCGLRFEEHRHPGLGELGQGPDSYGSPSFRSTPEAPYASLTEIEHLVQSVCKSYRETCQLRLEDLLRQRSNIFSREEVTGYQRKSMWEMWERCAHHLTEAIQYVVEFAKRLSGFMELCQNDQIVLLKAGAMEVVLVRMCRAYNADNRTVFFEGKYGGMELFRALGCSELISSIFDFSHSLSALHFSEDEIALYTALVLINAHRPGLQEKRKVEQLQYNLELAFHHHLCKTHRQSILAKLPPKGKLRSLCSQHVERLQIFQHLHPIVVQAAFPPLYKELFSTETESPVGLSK
Sequence of human Retinoid X Receptor beta (RXRb), RXRB (gene 6257) (P28702 whole entry, looked up, the tested form may be a part): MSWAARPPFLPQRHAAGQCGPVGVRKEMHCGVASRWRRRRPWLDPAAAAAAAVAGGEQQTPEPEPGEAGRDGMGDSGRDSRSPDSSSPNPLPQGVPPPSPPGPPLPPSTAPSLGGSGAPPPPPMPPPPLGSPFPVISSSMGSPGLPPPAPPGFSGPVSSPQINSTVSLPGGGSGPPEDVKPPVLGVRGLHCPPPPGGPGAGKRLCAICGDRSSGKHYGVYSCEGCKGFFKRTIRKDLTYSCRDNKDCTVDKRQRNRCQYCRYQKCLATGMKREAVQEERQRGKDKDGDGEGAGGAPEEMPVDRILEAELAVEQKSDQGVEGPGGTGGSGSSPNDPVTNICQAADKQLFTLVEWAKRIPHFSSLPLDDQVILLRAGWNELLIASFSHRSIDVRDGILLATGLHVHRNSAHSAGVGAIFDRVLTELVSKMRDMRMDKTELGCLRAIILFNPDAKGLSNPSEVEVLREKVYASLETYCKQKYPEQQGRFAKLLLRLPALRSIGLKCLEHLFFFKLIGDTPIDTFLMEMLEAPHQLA
Sequence of E-selectin (Homo sapiens) (P16581 whole entry, looked up): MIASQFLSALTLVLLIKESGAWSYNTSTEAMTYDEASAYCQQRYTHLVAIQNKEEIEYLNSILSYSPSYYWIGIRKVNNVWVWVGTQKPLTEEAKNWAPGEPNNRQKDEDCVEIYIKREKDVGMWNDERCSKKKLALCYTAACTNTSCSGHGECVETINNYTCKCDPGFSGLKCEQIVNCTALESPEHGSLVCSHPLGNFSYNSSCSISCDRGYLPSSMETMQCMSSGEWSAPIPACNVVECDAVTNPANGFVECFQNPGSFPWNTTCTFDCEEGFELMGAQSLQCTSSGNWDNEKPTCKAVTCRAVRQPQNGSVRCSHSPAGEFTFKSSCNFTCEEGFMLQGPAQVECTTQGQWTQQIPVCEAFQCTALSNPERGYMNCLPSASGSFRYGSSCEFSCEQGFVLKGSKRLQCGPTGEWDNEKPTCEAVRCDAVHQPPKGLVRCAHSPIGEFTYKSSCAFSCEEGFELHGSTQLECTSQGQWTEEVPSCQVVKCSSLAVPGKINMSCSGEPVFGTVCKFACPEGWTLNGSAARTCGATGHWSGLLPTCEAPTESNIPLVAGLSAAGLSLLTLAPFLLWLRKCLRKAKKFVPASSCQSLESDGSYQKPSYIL
Sequence of human RAR-related Orphan Receptor beta (RORb), RORB (gene 6096) (Q92753 whole entry, looked up, the tested form may be a part): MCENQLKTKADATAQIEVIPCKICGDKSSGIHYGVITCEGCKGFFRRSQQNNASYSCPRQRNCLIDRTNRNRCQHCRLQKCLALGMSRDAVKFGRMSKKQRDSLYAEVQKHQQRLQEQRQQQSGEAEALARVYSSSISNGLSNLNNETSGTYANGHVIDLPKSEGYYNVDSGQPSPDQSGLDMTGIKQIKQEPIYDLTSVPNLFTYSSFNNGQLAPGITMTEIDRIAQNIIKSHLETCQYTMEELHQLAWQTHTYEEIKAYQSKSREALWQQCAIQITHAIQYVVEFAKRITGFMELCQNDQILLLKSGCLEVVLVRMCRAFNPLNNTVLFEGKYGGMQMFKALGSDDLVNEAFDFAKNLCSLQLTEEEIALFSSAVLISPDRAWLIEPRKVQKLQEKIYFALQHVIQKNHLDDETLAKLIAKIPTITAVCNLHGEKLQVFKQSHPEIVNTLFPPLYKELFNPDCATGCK
Sequence of human Thyroid Receptor alpha (THRa1), THRA (gene 7067) (P10827 whole entry, looked up, the tested form may be a part): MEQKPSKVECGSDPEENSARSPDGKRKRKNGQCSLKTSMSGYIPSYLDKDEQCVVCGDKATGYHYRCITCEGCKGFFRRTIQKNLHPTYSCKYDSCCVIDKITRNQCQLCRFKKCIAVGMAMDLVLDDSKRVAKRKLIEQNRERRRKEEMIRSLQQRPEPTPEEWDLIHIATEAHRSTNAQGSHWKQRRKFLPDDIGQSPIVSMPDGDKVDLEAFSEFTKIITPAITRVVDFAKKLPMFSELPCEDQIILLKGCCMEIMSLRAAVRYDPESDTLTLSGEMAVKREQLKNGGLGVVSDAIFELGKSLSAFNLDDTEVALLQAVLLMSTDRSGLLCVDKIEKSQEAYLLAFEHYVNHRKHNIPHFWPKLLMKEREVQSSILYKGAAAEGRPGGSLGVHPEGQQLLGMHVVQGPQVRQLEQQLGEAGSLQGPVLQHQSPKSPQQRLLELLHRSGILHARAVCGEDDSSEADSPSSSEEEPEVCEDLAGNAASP

CC(C)(O)c1ccc(CNC(=O)c2cccnc2Oc2ccc3nonc3c2)cc1
inactive: [1] | [2] | [3] | [4] | [7] | [8] | [9] | [10] | [11] | [12] | [13] | [14] | [15]
active: [5] 27 µM | [6] 10.5 µM

Cc1c2ccccc2c(C)c2c1ccc1ccccc12
inactive: [2] | [9] | [10] | [14]
active: [1] 100 µM | [4] 10.4 µM | [5] 24.1 µM | [6] 2.57 µM | [8] 15 µM | [11] 5.5 µM | [12] 14.3 µM | [13] 35.9 µM | [16] 13.4 µM

O=C(OCCCCCCOC(=O)c1ccccc1)c1ccccc1
active: [4] 20.7 µM
inactive: [1] | [2] | [3] | [6] | [7] | [8] | [17] | [9] | [10] | [11] | [12] | [13] | [14] | [15]

O=C(O)c1ccccc1-n1cc(C(=O)O)c(=O)c2cc(Nc3c(F)cc(F)cc3Cl)c(Cl)cc21
inactive: [1] | [2] | [3] | [4] | [6] | [18] | [7] | [17] | [9] | [10] | [11] | [12] | [13] | [14]

CCCCCCCCCCCCO
active: [2] 36.2 µM | [9] 31 µM | [10] 19.8 µM | [11] 31 µM | [19] 31.9 µM | [12] 31.3 µM | [13] 36 µM | [16] 31.2 µM
inactive: [1] | [3] | [6] | [18] | [7] | [8] | [17] | [14]

CCN(Cc1cccnc1)C(=O)c1cccc(Cl)c1[C@]1(C)C(=O)N(Cc2ccc(OC)cc2OC)c2ccc(Cl)cc21
active: [4] 5.12 µM | [6] 0.0262 µM | [9] 6.76 µM | [11] 6.68 µM | [12] 8.86 µM | [13] 5.8 µM
inactive: [1] | [2] | [5] | [20] | [10] | [19] | [14] | [15]

O=C=NCCCCCCN=C=O
inactive: [1] | [2] | [4] | [5] | [6] | [18] | [20] | [8] | [9] | [10] | [11] | [12] | [13] | [14] | [16]
